Records with an inconclusive call do not appear. The source made the active and inactive calls. Calls come from the whole dose curve; as a rule, active = well fitted cell-killing curve with a large enough effect; inconclusive = small, poorly fitted or top-dose-only effect, or effect the other way; inactive = no such curve, though single readings can be large or run the other way.
How the values were obtained:
[1] = Viability qHTS for spleen associated tyrosine kinase inhibitor (SYKi) naive MV4-11 cells (AID 1963823); note: nearly all actives have a fitted effect of over 40% in size
Method in brief: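 SYK inhibitor-naive MV4-11 cells, 500 per well, exposed to compounds for 72 hr at 37 C, 5% CO2. Viability read as CellTiter-Glo luminescence after 10 min at room temperature.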

[2] = Viability qHTS for spleen associated tyrosine kinase inhibitor (SYKi) drug resistant MV4-11 cells (AID 1963824); note: nearly all actives have a fitted effect of over 35% in size
Method in brief: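 SYK-inhibitor-resistant MV4-11 AML cells were seeded at 500 per well onto compound and cultured 72 hours (37 °C, 5% CO2). CellTiter-Glo was then added, and after 10 min at room temperature, luminescence gave viability.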
Potency is the fitted concentration of half-maximal effect.

| SMILES | Potency [1] | Potency [2] | viability (% of control) [1] | viability, % of control [2] |
| --- | --- | --- | --- | --- |
| CC(=O)c1ccc(O[C@@H]2OC[C@@H](O)[C@H](O)[C@H]2O[C@]2(CO)O[C@H](CO)[C@@H](O)[C@@H]2O)c(O)c1 | inactive | inactive | – | – |
| C=CC(=O)Nc1cc(Nc2ncc(Cl)c(-c3c[nH]c4ccccc34)n2)c(OC)cc1N(C)CCN(C)C | 0.058 µM (active) | 0.0146 µM (active) | – | – |
| O=C1NC(=O)/C(=C\c2ccc3nccc(-c4ccncc4)c3c2)S1 | 0.13 µM (active) | 0.517 µM (active) | – | – |
| CSC(=O)OCC1=C[C@@H]2OC(=O)C3=CO[C@@H](O[C@@H]4O[C@H](CO)[C@@H](O)[C@H](O)[C@H]4O)[C@H]1[C@@H]32 | inactive | inactive | – | – |
| CCOc1ccc(-n2c([C@@H](C)N(Cc3cccnc3)C(=O)Cc3ccc(OC(F)(F)F)cc3)nc3ncccc3c2=O)cc1 | 18.4 µM (active) | 16.4 µM (active) | – | – |
| CNC(=O)[C@H]1O[C@@H](n2cnc3c(NCc4ccc(N)c(I)c4)ncnc32)[C@H](O)[C@@H]1O | – | – | 77.1% [at 9.25 µM] (inactive) | 80.4% [at 9.25 µM] (inactive) |
| O=C(O)CCc1c(C(=O)O)[nH]c2cc(Cl)cc(Cl)c12 | inactive | inactive | – | – |
| C=CC(C)(C)c1[nH]c2ccccc2c1C[C@@H]1NC(=O)[C@H](C)NC1=O | inactive | inactive | – | – |
| Cc1cc(-c2nc(C(=O)Nc3cn(C4CCOCC4)nc3C(N)=O)co2)ccn1 | 0.0461 µM (active) | 0.146 µM (active) | – | – |
| C=C(NC(=O)C(=C)NC(=O)c1csc(C2=NC3c4csc(n4)C4NC(=O)c5csc(n5)C(C(C)(O)C(C)O)NC(=O)C5CSC(=N5)/C(=C/C)NC(=O)C(C(C)O)NC(=O)c5csc(n5)C3(CC2)NC(=O)C(C)NC(=O)C(=C)NC(=O)C(C)NC(=O)C(C(C)CC)NC2C=Cc3c(C(C)O)cc(nc3C2O)C(=O)OC4C)n1)C(N)=O (stereo not given) | 1.3 µM (active) | 0.58 µM (active) | – | – |
| C/C=C(\C)C(=O)OC1C(C)C2(O)C(C=C(CO)CC3(O)C(=O)C(C)=CC32)C2C(C)(C)C12OC(=O)C(C)C (stereo not given) | 0.02 µM (active) | 0.008 µM (active) | – | – |
| C/C=C(\C)C(=O)O[C@@H]1CC2[C@@H](CC=C3C[C@@H](O[C@H]4C[C@H](OC)[C@H](O[C@H]5C[C@H](OC)[C@H](O[C@@H]6O[C@H](C)[C@@H](O[C@H]7C[C@H](OC)[C@H](O[C@@H]8O[C@H](CO)[C@@H](O)[C@H](O)[C@H]8O)[C@@H](C)O7)[C@H](OC)[C@H]6O)[C@@H](C)O5)[C@@H](C)O4)CC[C@@]32C)[C@@]2(O)CC[C@H](C(C)=O)[C@@]12C (stereo not given in full) | – | – | 53.3% [at 9.25 µM] (inactive) | 61.7% [at 9.25 µM] (inactive) |
| CC1CCC2C(=CCC(O)C2(C)C)C1(C)Cc1c(O)cc(CO)c(C=O)c1O (stereo not given) | 10.1 µM (active) | 7.18 µM (active) | – | – |
| Cc1cc2c(c(=O)o1)C=C1CC[C@H]([C@H](C)Cn3cnc(=N)c4[nH]cnc43)C[C@@H]1O2 | inactive | inactive | – | – |
| CC(C)c1ccc2c(c1)C(O)CC1C(C)(C(=O)O)CCCC21C (stereo not given) | inactive | inactive | – | – |
| CC1(C)CC[C@]2(C(=O)O[C@@H]3O[C@H](CO[C@@H]4O[C@H](CO)[C@@H](O)[C@H](O)[C@H]4O)[C@@H](O)[C@H](O[C@@H]4O[C@H](CO)[C@@H](O)[C@H](O)[C@H]4O)[C@H]3O)CC[C@]3(C)C(=CCC4[C@@]5(C)CC[C@H](O[C@@H]6OC[C@@H](O)[C@H](O)[C@H]6O)[C@@](C)(C(=O)O)C5CC[C@]43C)[C@@H]2C1 (stereo not given in full) | – | – | 83.1% [at 9.25 µM] (inactive) | 108% [at 9.25 µM] (inactive) |
| C/C=C(\C)C(=O)O[C@H]1C=CC(=O)O[C@H]1/C=C/[C@H](O)[C@@H](C)O | 9.2 µM (active) | 7.31 µM (active) | – | – |
| COC(=O)c1ccccc1O[C@@H]1O[C@H](CO)[C@@H](O)[C@H](O)[C@H]1O[C@@H]1O[C@@H](C)[C@H](O)[C@@H](O)[C@H]1O | inactive | inactive | – | – |
| Oc1ccc2c(c1)OCC1(O)Cc3cc(O)c(O)cc3C21 (stereo not given) | 3.66 µM (active) | 3.66 µM (active) | – | – |
| CN(c1ccc(NC(=O)Nc2ccccc2)cc1)S(=O)(=O)c1cnn(-c2ccc(F)cc2)c1 | 16.4 µM (active) | 23.1 µM (active) | – | – |
| O=C(/C=C/c1ccc(O)cc1)OC[C@]12O[C@H]1[C@@H](O)[C@@H]1C=CO[C@@H](O[C@@H]3O[C@H](CO)[C@@H](O)[C@H](O)[C@H]3O)[C@@H]12 | inactive | inactive | – | – |
| COc1cc(O)cc(C)c1C(=O)O[C@@H]1[C@H](O)[C@@H](CO)O[C@H]1n1ccc(=O)[nH]c1=O | 2.82 µM (active) | 2 µM (active) | – | – |
| CNC(=O)c1ccc2c(c1)CCO[C@H]2CCN1CCN(c2ccc(C(N)=O)cc2)CC1 | inactive | inactive | – | – |
| COC(=O)C1=COC(O[C@@H]2O[C@H](CO)[C@@H](O)[C@H](O)[C@H]2O)[C@@H]2[C@@](C)(O)[C@@H](OC(=O)/C=C/c3ccccc3)C[C@]12O (stereo not given in full) | inactive | inactive | – | – |
| Nc1nc(Cl)nc2c1ncn2C1OC(CO)C(O)C1F (stereo not given) | 0.116 µM (active) | 0.13 µM (active) | – | – |

| SMILES | Potency [1] | Potency [2] | viability (% of control) [1] | viability, % of control [2] |
| --- | --- | --- | --- | --- |
| COC(=O)CC(C)(O)CC(=O)OCc1ccc(O[C@@H]2O[C@H](CO)[C@@H](O)[C@H](O)[C@H]2O)cc1 (stereo not given in full) | inactive | inactive | – | – |
| C=C1C(=O)O[C@@H]2/C=C(\CO)CC/C=C(/C=O)C[C@@H](O)[C@@H]12 | 3.66 µM (active) | 2.06 µM (active) | – | – |
| CC(C)CN(CC(=O)N(CCCN1CCCC1=O)CC(N)=O)C(=O)CNCCc1ccccc1F | inactive | inactive | – | – |
| Nc1nc(NC2CC2)cc(-c2cccc(Cl)c2Cl)n1 | 10.3 µM (active) | 7.31 µM (active) | – | – |
| CC(=O)N[C@H]1CCN(c2ccc(C3=NOC(CN[S+](=O)([O-])C(C)C)C3)cc2F)C1 (stereo not given in full) | inactive | 13 µM (active) | – | – |
| FC(F)(F)c1cc(C(F)(F)F)c2ccc3nc(-c4nnco4)cn3c2n1 | inactive | inactive | – | – |
| CN1CCN(C(=O)c2ccc3cc(CCNc4ncnc5ccc(C#N)cc45)ccc3c2)CC1 | 0.92 µM (active) | 0.461 µM (active) | – | – |
| CC1(C(=O)O)CCCC2(C)C3CCC4CC3(CCC12)CC4C(=O)O (stereo not given) | inactive | inactive | – | – |
| C=C1C2CCC3CC2(CC(O)C2(O)C1CC(OC1OC(CO)C(O)C(O)C1O)C2(C)C)CC3(C)O (stereo not given) | inactive | inactive | – | – |
| Nc1nonc1-c1nc2cnccc2n1C1CCCCC1 | 0.517 µM (active) | 0.731 µM (active) | – | – |
| COc1cc(/C=C/C(=O)O[C@@H]2O[C@H](CO)[C@@H](O)[C@H](O)[C@H]2O)ccc1O | inactive | inactive | – | – |
| Cc1nnsc1C(=O)Nc1ccc(-n2nc(C(F)(F)F)cc2C(F)(F)F)cc1 | 18.4 µM (active) | 16.4 µM (active) | – | – |
| CC(=O)NC1CC(=O)C23C(=O)NC(Cc4c[nH]c5ccccc45)C2C(C)=C(C)C(O)C3/C=C/CC(C)/C=C(/C)C(O)C1O (stereo not given) | inactive | inactive | – | – |
| C/C=C/C1=CC2=C(CO1)C(=O)C(C)(OC(=O)c1c(C)cc(O)cc1OC)C(O)C2 (stereo not given) | 5.7 µM (active) | 5.08 µM (active) | – | – |
| COC(=O)C1(O)C(OC(C)=O)CCC2C3(CC(c4ccoc4)OC3=O)C(C)=CCC21C(=O)OC (stereo not given) | inactive | inactive | – | – |
| COc1cc(OC)c(C(=O)/C=C/c2ccccc2)c2c1C=CC(C)(C)O2 | 10.3 µM (active) | 5.17 µM (active) | – | – |
| C[C@@H]1C(=O)O[C@H]2[C@@H](O)C34[C@H]5C[C@@H](C(C)(C)C)C36[C@@H](OC(=O)[C@@H]6O)O[C@@]4(C(=O)O5)[C@@]12O (stereo not given in full) | inactive | inactive | – | – |
| CC(=O)OC1C(O)CC2(C)C(CCC3(C)C2CC=C2C4C5(CCC(CO[C@@H]6O[C@H](CO)[C@@H](O)[C@H](O)[C@H]6O)(OC5=O)C4(C)O)C(O)CC23C)C1(C)C (stereo not given in full) | inactive | inactive | – | – |
| CC1OC(OC2C(C)OC(OC3C(OC(=O)/C=C/c4ccc(O)cc4)C(CO)OC(OC4(COC(=O)/C=C/c5ccc(O)cc5)OC(CO)C(O)C4O)C3OC3OCC(O)(CO)C3O)C(O)C2O)C(O)C(O)C1O (stereo not given) | – | – | 86.5% [at 9.25 µM] (inactive) | 112% [at 9.25 µM] (inactive) |
| CC1(O)CC(O)C2(O)C=COC(O[C@@H]3O[C@H](CO)[C@@H](O)[C@H](O)[C@H]3O)C12 (stereo not given in full) | inactive | inactive | – | – |
| C[C@@H]1O[C@@H](O[C@H]2[C@H](OC(=O)[C@]34CCC(C)(C)C[C@H]3C3=CCC5[C@@]6(C)CC[C@H](O[C@@H]7O[C@H](CO[C@@H]8OC[C@H](O)[C@H](O)[C@H]8O[C@@H]8OC[C@@H](O)[C@H](O)[C@H]8O)[C@@H](O)[C@H](O)[C@H]7O)C(C)(C)C6CC[C@@]5(C)[C@]3(C)C[C@H]4O)O[C@H](CO)[C@@H](O)[C@@H]2O)[C@H](O[C@@H]2O[C@H](CO)[C@@H](O)[C@H](O)[C@H]2O)[C@H](O)[C@H]1O[C@@H]1OC[C@@H](O)[C@H](O[C@@H]2OC[C@@H](O)[C@H](O)[C@H]2O)[C@H]1O (stereo not given in full) | – | – | 93.4% [at 4.97 µM] (inactive) | 88.9% [at 4.97 µM] (inactive) |
| C=C1C(=O)OC2/C=C(/C)C3=CC(=O)C(C)(CC(OC(=O)/C(C)=C/COC(C)=O)C12)O3 (stereo not given) | 0.893 µM (active) | 0.796 µM (active) | – | – |
| O=C(/C=C/c1ccc(O)cc1)O[C@H]1[C@@H]2C=CO[C@@H](O[C@@H]3O[C@H](CO)[C@@H](O)[C@H](O)[C@H]3O)[C@@H]2[C@@]2(CO)O[C@@H]12 | inactive | inactive | – | – |
| O=C1CC[C@@H](C(=O)N2CSC[C@H]2C(=O)O)N1 | inactive | inactive | – | – |
| Cc1c(Cl)cccc1S(=O)(=O)Nc1nc(NCCc2ccccc2)nc2c1CN(Cc1ccccc1)CC2 | 16.4 µM (active) | 13 µM (active) | – | – |

Source: PubChem BioAssay (NCATS)
